Measurements from PubChem BioAssay AID504773 (Broad Institute, 2011).
Results with a measured potency or affinity are listed apart. The source made the active and inactive calls.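 The calls were made as follows: active = polarization signal falls with dose and the fitted half-maximal concentration is at or below ten times the sample's top valid dose; inconclusive = flat curve at 30 to 70% inhibition, or poor fit; inactive = signal rises, flat within 30%, or potency beyond limit.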

molecular target: Golgi-associated PDZ and coiled-coil motif-containing protein (Homo sapiens) (UniProt Q9HD26); test: CAL PDZ peptide-binding inhibitors, dose response, biochemical, fluorescence polarization, Cerulean-tagged CAL PDZ, cherry-picks (AID 504773); conditions: 1 h; series mostly up to 50 µM

outcome, inactive:
CCOc1ccc(NC(=O)c2nsc(Cl)c2Cl)cc1, CC12CCC(C(=O)N(CCCN3CCN(Cc4ccccc4)CC3)C1=O)C2(C)C (configuration not stated), CC(c1ccccc1)N1CCN(C(=O)CCl)CC1 (configuration not stated), Nc1nc2ccccc2cc1S(=O)(=O)c1ccccc1, Cc1ccc(-n2c(SCC(N)=O)nnc2-c2ccco2)cc1, CCN(CCCn1c(=S)[nH]c2ccc(N3CCOCC3)cc2c1=O)c1ccccc1, Cc1[nH]c2ccccc2c1C(=O)CSc1nc2ncc(Cl)cc2[nH]1, COCCCNC(=O)c1c[nH]c2ccc(S(=O)(=O)N3CCC(C)CC3)cc2c1=O, O=C(Cc1ccccc1)NN=C1CCCC1, CCCNC(=O)C(=O)NCC1CCCN1CC (configuration not stated), CCN(C(=O)CSc1ncccc1C(=O)O)C1CCCCC1, CS(=O)(=O)N(CC(=O)N1CCOCC1)c1cccc(F)c1, CC(=O)Nc1cc(NC(C)=O)cc(C(=O)OCC(=O)Nc2ccc(S(=O)(=O)NC3=NCCCCC3)cc2)c1, O=C(O)c1[nH]c2ccccc2c1C(c1ccccc1)c1c(C(=O)O)[nH]c2ccccc12, C=CCN1C(=O)/C(=C/c2ccsc2)SC1=S, FC(F)(F)c1cc(-c2cccs2)nc2ncnn12, CCCCN1CC(O)=C(c2nc(-c3ccc(Cl)cc3)cs2)C1=N, CCC(=O)N1CCC(C(N)=O)(N2CCCCC2)CC1, CC(C)CNC(=O)COC(=O)CCC(=O)c1ccc(Cl)cc1, O=C(O)c1cccc(Nc2ccc([N+](=O)[O-])cn2)c1, CC(CN1CCCC1)OC(=O)C(c1ccccc1)c1ccccc1 (configuration not stated), Cc1nn(C)cc1CN(C)C(=O)c1nn2c(c1Br)NC(c1cccs1)CC2C(F)(F)F (configuration not stated), COc1ccc(/C=N/N2CCN(c3ccccc3OC)CC2)cc1Br, O=C(COC(=O)c1ccc(Cl)nc1)Nc1ccc(N2CCCCC2)cc1, O=C(NC1(C(F)(F)F)NC(=O)N(C2CCCCC2)C1=O)C1CC1 (configuration not stated), CS(=O)(=O)N1CCN(C(=O)c2ccc3c(c2)OCCO3)CC1, CCC(C(=O)NN1C(=O)c2ccccc2C1=O)c1ccccc1 (configuration not stated), Cc1ccc(SCC(=O)NCc2ccc(F)cc2)cc1, COC(=O)c1ccccc1NC(=O)n1cc(C)cn1, O=C(NCc1cccnc1)/C(=C/c1ccc(-c2cccc(C(F)(F)F)c2)o1)NC(=O)c1ccccc1, CCOc1ccc(C(=O)NCC(=O)N2CCC(C)CC2)cc1OCC, O=C(OCc1ccc(Br)cc1)c1cccnc1, COc1cccc(N2CCN(C(=O)c3ccc(-c4ccccc4)cc3)CC2)c1, Cc1ccc(-c2nnn(CC(=O)N(CCN3CCOCC3)C(C(=O)NC(C)(C)C)c3ccc(C)o3)n2)cc1 (configuration not stated), O=C(NC12CC3CC(CC(C3)C1)C2)c1ccco1, Cc1cc(C(=O)Nc2ccccc2Cl)c2ccccc2n1, CCOc1ccc(C2=Nn3c(nnc3-c3ccco3)SC2)cc1
